From PubChem BioAssay (Tox21)
Values joined by “and” are separate entries in the source; they are usually repeats but may differ in a detail not shown here. Equal entries are not always repeated. Results filed as inconclusive are left out. Entries that show only a call come without a potency. A structure can be active in one record and inactive in another. Active and inactive are the calls of the source. Unless noted, calls come from the whole dose curve; as a rule, active = well fitted curve in the direction sought with a large enough effect in the repeat runs; inconclusive = weak or mixed curves; inactive = no such curve, though single readings can be large; an effect the other way counts as inactive or inconclusive.

How the values were obtained:
[1] = qHTS assay to identify small molecule antagonists of the glucocorticoid receptor (GR) signaling pathway - cell viability counter screen (AID 720693); note: nearly all actives have a fitted effect of over 55% in size
[2] = qHTS assay for identifying genotoxic compounds that show differential cytotoxicity against isogenic chicken DT40 cell lines with known DNA damage response pathways - wild type cell line (AID 743012); note: nearly all actives have a fitted effect of over 60% in size; note: potency is the fitted concentration of half-maximal effect
Procedure, shortened: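 Using parental DT40 (300 cells/well), compounds delivered in DMSO incubate 40 h at 37 C/5% CO2. CellTiter-Glo reagent then stands 30 min at room temperature, and luminescence gives cell viability.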

[3] = qHTS assay for identifying genotoxic compounds that show differential cytotoxicity against isogenic chicken DT40 cell lines with known DNA damage response pathways - Rev3 mutant cell line (AID 743014); note: nearly all actives have a fitted effect of over 55% in size; note: potency is the fitted concentration of half-maximal effect
[4] = qHTS assay for identifying genotoxic compounds that show differential cytotoxicity against isogenic chicken DT40 cell lines with known DNA damage response pathways - Rad54/Ku70 mutant cell line (AID 743015); note: nearly all actives have a fitted effect of over 60% in size; note: potency is the fitted concentration of half-maximal effect
[5] = qHTS assay to identify small molecule antagonists of the androgen receptor (AR) signaling pathway - cell viability counter screen (AID 743033; note: nearly all actives have a fitted effect of over 45% in size; note: potency is the fitted concentration of half-maximal effect)
[6] = qHTS assay to identify small molecule antagonists of the androgen receptor (AR) signaling pathway using the MDA cell line - cell viability counter screen (AID 743041; note: nearly all actives have a fitted effect of over 45% in size)
Procedure, shortened: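 MDA-kb2 AR-luc cells (MMTV-luciferase, AR/GR responsive) treated with compounds plus R1881 agonist for 16 h at 37C. CellTiter-Fluor added at 15.5 h; fluorescence read after 30 min in the same wells.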

[7] = target: Androgen receptor (Homo sapiens) (UniProt P10275); test: qHTS assay to identify small molecule antagonists of the androgen receptor (AR) signaling pathway (AID 743035; active = well fitted inhibition curve with a large enough effect in the signal ratio in the repeat runs, not every such curve was filed as active; the % refers to the signal ratio)
Procedure, shortened: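 Using qHTS, AR-UAS-bla GripTite HEK293 cells received compound, then R1881, and were cultured 16 h at 37C/5% CO2 before a 2 h room-temperature LiveBLAzer B/G FRET substrate step and fluorescence measurement.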

[8] = target: Androgen receptor (Homo sapiens) (UniProt P10275); test: qHTS assay to identify small molecule agonists of the androgen receptor (AR) signaling pathway (AID 743036; active = well fitted activation curve with a large enough effect in the signal ratio in the repeat runs, with a control signal flat, not every such curve was filed as active; the % refers to the signal ratio)
Procedure, shortened: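 Cell-based FRET reporter assay: HEK293 line with a UAS-beta-lactamase construct, compounds added in DMSO, 16 h exposure at 37C, then 2 h substrate step at room temperature and fluorescence intensity read.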

[9] = target: Androgen receptor (Homo sapiens) (UniProt P10275); test: qHTS assay to identify small molecule agonists of the androgen receptor (AR) signaling pathway using the MDA cell line (AID 743040; note: nearly all actives have a fitted effect of over 20% in size); conditions: MDA-kb2 AR-luc cells, MMTV luciferase, 16 h; at 70.3 µM (top of the series); stronger effect = higher value
Procedure, shortened: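 MDA-kb2 breast carcinoma cells carrying MMTV-luciferase (responsive to AR and GR), plated 5 h then treated 16 h with compounds at 37C, 0% CO2. Read-out was ONE-Glo luminescence after 30 min at room temperature.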

[10] = target: Androgen receptor (Homo sapiens) (UniProt P10275); test: qHTS assay to identify small molecule antagonists of the androgen receptor (AR) signaling pathway using the MDA cell line (AID 743042; note: nearly all actives have a fitted effect of over 55% in size)
Procedure, shortened: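 MDA-kb2 breast carcinoma cells carrying MMTV-luciferase (AR/GR responsive) were co-treated with compounds and the agonist R1881 for 16 h at 37C. Inhibition read as ONE-Glo luminescence; CellTiter-Fluor fluorescence measured in parallel for cytotoxicity.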

Sequence of Androgen receptor (Homo sapiens) (P10275 whole entry, looked up): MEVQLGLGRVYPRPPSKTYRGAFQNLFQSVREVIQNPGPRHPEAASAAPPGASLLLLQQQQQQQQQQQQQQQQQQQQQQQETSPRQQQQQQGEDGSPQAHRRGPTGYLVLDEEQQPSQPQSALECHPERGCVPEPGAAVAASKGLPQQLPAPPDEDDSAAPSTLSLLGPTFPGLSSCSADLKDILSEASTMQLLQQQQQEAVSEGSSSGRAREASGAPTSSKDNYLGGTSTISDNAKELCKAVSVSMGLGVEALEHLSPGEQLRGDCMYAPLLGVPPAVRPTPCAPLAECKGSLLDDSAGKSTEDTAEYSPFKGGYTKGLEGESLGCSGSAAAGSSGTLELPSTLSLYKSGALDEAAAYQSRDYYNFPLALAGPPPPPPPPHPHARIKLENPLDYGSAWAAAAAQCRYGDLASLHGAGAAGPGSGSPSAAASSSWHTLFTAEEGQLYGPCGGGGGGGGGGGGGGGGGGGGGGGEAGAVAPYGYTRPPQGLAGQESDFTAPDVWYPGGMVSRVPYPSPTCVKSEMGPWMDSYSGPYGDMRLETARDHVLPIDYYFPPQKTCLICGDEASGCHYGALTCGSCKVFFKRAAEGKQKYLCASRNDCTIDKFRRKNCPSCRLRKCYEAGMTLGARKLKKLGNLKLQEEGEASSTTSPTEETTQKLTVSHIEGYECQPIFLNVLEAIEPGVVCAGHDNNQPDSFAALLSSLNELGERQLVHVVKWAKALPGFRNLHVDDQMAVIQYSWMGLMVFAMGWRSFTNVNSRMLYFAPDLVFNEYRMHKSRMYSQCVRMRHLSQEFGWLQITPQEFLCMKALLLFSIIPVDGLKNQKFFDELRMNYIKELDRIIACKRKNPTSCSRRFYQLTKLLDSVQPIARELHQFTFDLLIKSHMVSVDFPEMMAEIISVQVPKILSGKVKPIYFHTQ

In the case of `CN1Cc2c(N)cccc2C(c2ccccc2)C1` (configuration not stated), the Potency [1] is reported as “inactive”, the Potency [2] is reported as “inactive” and the Potency [3] is reported as “inactive and 61.1 µM (active)”. For the same compound, the Potency [4] was “inactive and 54.5 µM (active)”, the Potency [5] was “inactive” and the Potency [6] was “inactive”.
With `C=C1C[C@]23C[C@@]1(O)CC[C@H]2[C@@]12C=C[C@H](O)[C@@](C)(C(=O)O1)[C@H]2[C@@H]3C(=O)O` the Potency [1] was “inactive”, the Potency [2] was “inactive” and the Potency [3] was “inactive”. The Potency [4] was “inactive”, the Potency [5] was “inactive” and the Potency [6] was “inactive”.
In the case of `CC(C)(C)NC[C@H](O)COc1nsnc1N1CCOCC1`, the Potency [1] is reported as “inactive”, the Potency [2] is reported as “inactive” and the Potency [3] is reported as “inactive”. The Potency [4] was “inactive”, the Potency [5] was “inactive” and the Potency [6] was “inactive”.
In the case of `O=C(O)Cc1c[nH]c2ccccc12`, the Potency [1] is reported as “inactive”, the Potency [2] is reported as “inactive” and the Potency [3] is reported as “inactive”. The Potency [4] was “inactive”, the Potency [5] was “inactive” and the Potency [6] was “inactive”.
For `CC/C(C)=N/O`, the Potency [1] was “inactive”, the Potency [2] was “inactive” and the Potency [3] was “inactive”. For the same compound, the Potency [4] was “inactive”, the Potency [5] was “inactive” and the Potency [6] was “inactive”.
With `O=c1n(CCCN2CCN(c3cccc(Cl)c3)CC2)nc2ccccn12` the Potency [1] was “inactive”, the Potency [2] was “inactive and 54.5 µM (active)” and the Potency [3] was “inactive and 54.5 µM (active)”. For the same compound, the Potency [4] was “inactive and 43.3 µM (active)”, the Potency [5] was “inactive” and the Potency [6] was “inactive”.
In the case of `Clc1cccc(Cl)c1NC1=NCCN1`, the Potency [1] is reported as “inactive”, the Potency [2] is reported as “inactive” and the Potency [3] is reported as “inactive and 61.1 µM (active)”. The Potency [4] was “inactive”, the Potency [5] was “inactive” and the Potency [6] was “inactive”.
In the case of `Cc1nnc(NS(=O)(=O)c2ccc(N)cc2)s1`, the Potency [1] is reported as “inactive”, the Potency [2] is reported as “inactive” and the Potency [4] is reported as “inactive”. The Potency [5] was “inactive”, the Potency [7] was “inactive” and the Potency [8] was “inactive”. The activity change [9] was 6.45% (inactive) and 3.21% (inactive), the Potency [6] was “inactive” and the Potency [10] was “inactive”.
For `CCN(CC)CCNC(=O)c1ccc(N)cc1`, the Potency [1] was “inactive”, the Potency [2] was “inactive” and the Potency [3] was “inactive”. The Potency [4] was “inactive”, the Potency [5] was “inactive” and the Potency [6] was “inactive”.
In the case of `CC(CN1c2ccccc2Sc2ccccc21)N(C)C` (configuration not stated), the Potency [1] is reported as “inactive”, the Potency [2] is reported as 21.1 µM (active) and 55 µM (active) and 54.5 µM (active) and the Potency [4] is reported as 26.6 µM (active) and 30.9 µM (active) and 54.5 µM (active). For the same compound, the Potency [5] was “inactive and 44.1 µM (active)”.
For `OC[C@H]1O[C@@H](Oc2ccc(O)cc2)[C@H](O)[C@@H](O)[C@@H]1O`, the Potency [1] was “inactive”, the Potency [2] was “inactive” and the Potency [3] was “inactive and 30.6 µM (active)”. The Potency [4] was “inactive”, the Potency [5] was “inactive” and the Potency [6] was “inactive”.
With `OC1CCCCC1` the Potency [1] was “inactive”, the Potency [2] was “inactive” and the Potency [3] was “inactive”. The Potency [4] was “inactive”, the Potency [5] was “inactive” and the Potency [6] was “inactive”.
In the case of `CCn1cc(C(=O)O)c(=O)c2cc3c(cc21)OCO3`, the Potency [1] is reported as “inactive”, the Potency [2] is reported as “inactive” and the Potency [4] is reported as “inactive”. For the same compound, the Potency [5] was “inactive” and the Potency [6] was “inactive”.
In the case of `CCCOC(=O)NCCCN(C)C`, the Potency [1] is reported as “inactive”, the Potency [2] is reported as “inactive” and the Potency [4] is reported as “inactive”. The Potency [5] was “inactive” and the Potency [6] was “inactive”.
With `COc1cc(NC(=O)CC(C)=O)c(OC)cc1Cl` the Potency [1] was “inactive”, the Potency [2] was “inactive” and the Potency [4] was “inactive”. For the same compound, the Potency [5] was “inactive” and the Potency [6] was “inactive”.
With `CC(=O)c1nccs1` the Potency [1] was “inactive”, the Potency [2] was “inactive” and the Potency [4] was “inactive”. For the same compound, the Potency [5] was “inactive” and the Potency [6] was “inactive”.
In the case of `CCCCCNCCCCC`, the Potency [1] is reported as “inactive”, the Potency [2] is reported as “inactive” and the Potency [4] is reported as “inactive”. The Potency [5] was “inactive” and the Potency [6] was “inactive”.
For `CCCCCC(C)=O`, the Potency [1] was “inactive”, the Potency [2] was “inactive” and the Potency [4] was “inactive”. The Potency [5] was “inactive” and the Potency [6] was “inactive”.
In the case of `CCc1cccc(O)c1`, the Potency [1] is reported as “inactive”, the Potency [2] is reported as “inactive” and the Potency [4] is reported as “inactive”. For the same compound, the Potency [5] was “inactive” and the Potency [6] was “inactive”.
In the case of `Nc1cccc(C(F)(F)F)c1`, the Potency [1] is reported as “inactive”, the Potency [2] is reported as “inactive” and the Potency [4] is reported as “inactive”. The Potency [5] was “inactive” and the Potency [6] was “inactive”.
In the case of `CC/C=C(\C(=O)N[C@@H]1C(=O)N2C(C(=O)OCOC(=O)C(C)(C)C)=C(COC(N)=O)CS[C@H]12)c1csc(N)n1`, the Potency [1] is reported as “inactive”, the Potency [2] is reported as “inactive” and the Potency [4] is reported as “inactive”. The Potency [5] was “inactive” and the Potency [6] was “inactive”.
For `C1CCCNCC1`, the Potency [1] was “inactive”, the Potency [2] was “inactive” and the Potency [4] was “inactive”. The Potency [5] was “inactive” and the Potency [6] was “inactive”.
For `Cc1ccc(Cl)cc1`, the Potency [1] was “inactive”, the Potency [2] was “inactive” and the Potency [4] was “inactive”. For the same compound, the Potency [5] was “inactive” and the Potency [6] was “inactive”.
In the case of `OB(O)O`, the Potency [1] is reported as “inactive”, the Potency [2] is reported as “inactive” and the Potency [4] is reported as “inactive”. The Potency [5] was “inactive” and the Potency [6] was “inactive”.
With `O=C(c1ccccc1)c1ccc(O)c(O)c1O` the Potency [1] was “inactive”, the Potency [4] was 61.1 µM (active) and the Potency [5] was “inactive”. For the same compound, the Potency [6] was “inactive”.
For `CCCCC(=O)O`, the Potency [1] was “inactive”, the Potency [2] was “inactive” and the Potency [4] was “inactive”. For the same compound, the Potency [5] was “inactive” and the Potency [6] was “inactive”.
With `COCN(COC)c1nc(N(COC)COC)nc(N(COC)COC)n1` the Potency [1] was “inactive”, the Potency [2] was “inactive” and the Potency [4] was “inactive”. For the same compound, the Potency [5] was “inactive” and the Potency [6] was “inactive”.
In the case of `Cc1cc(C)c(O)c(C)c1`, the Potency [1] is reported as “inactive”, the Potency [2] is reported as “inactive” and the Potency [4] is reported as “inactive”. For the same compound, the Potency [5] was “inactive” and the Potency [6] was “inactive”.
For `Cc1cccc(C)c1[N+](=O)[O-]`, the Potency [1] was “inactive”, the Potency [2] was “inactive” and the Potency [4] was “inactive”. For the same compound, the Potency [5] was “inactive” and the Potency [6] was “inactive”.
In the case of `CC(COCC(C)OC(=O)c1ccccc1)OC(=O)c1ccccc1` (configuration not stated), the Potency [1] is reported as “inactive”, the Potency [3] is reported as “inactive” and the Potency [4] is reported as 61.1 µM (active). The Potency [5] was “inactive” and the Potency [6] was “inactive”.
For `C[Si](C)(C)N[Si](C)(C)C`, the Potency [1] was “inactive”, the Potency [2] was “inactive” and the Potency [4] was “inactive”. For the same compound, the Potency [5] was “inactive” and the Potency [6] was “inactive”.
